In PubChem BioAssay (Tox21):
Several values for one entry are separate records, joined by “and”; a condition that tells them apart may be missing. Equal values may be shown once. Records with an inconclusive call do not appear. Entries that show only a call come without a potency. Where a structure was tested more than once in an assay, its records may differ in their call. Activity calls are given as the source filed them. Unless noted, the call rests on the fitted dose curve; in most records, active means well fitted curve in the direction sought with a large enough effect in the repeat runs; inconclusive means weak or mixed curves; inactive means no such curve, though single readings can be large; an effect the other way counts as inactive or inconclusive.

Assays:
[1] = qHTS assay to identify small molecule antagonists of the thyroid receptor (TR) signaling pathway - cell viability counter screen (AID 743064); further: nearly all actives have a fitted effect of over 50% in size; further: potency means the concentration at half of the fitted maximal effect
Procedure, shortened: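 Plate GH3.TRE-Luc cells; incubate 4 h at 37 °C; add compound, then T3 to 1 nM final; incubate 23.5 h; add CellTiter-Fluor; incubate 30 min at 37 °C, 5% CO2; read fluorescence.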

[2] = qHTS assay to identify small molecule antagonists of the thyroid receptor (TR) signaling pathway (AID 743065); further: nearly all actives have a fitted effect of over 55% in size; further: potency means the concentration at half of the fitted maximal effect
Procedure, shortened: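 GH3.TRE-Luc rat pituitary cells carrying two TR response elements driving luciferase were plated for 4 h, given compound plus 1 nM T3 (final), and incubated 23.5 h at 37 C. ONE-Glo luminescence measured reporter inhibition; CellTiter-Fluor fluorescence tracked cytotoxicity.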

[3] = system: thyroid hormone receptor (rat, GH3 cells); assay: qHTS assay to identify small molecule agonists of the thyroid receptor (TR) signaling pathway (AID 743066; calls by dose curve)
[4] = qHTS assay to identify small molecule antagonists of the estrogen receptor alpha (ER-alpha) signaling pathway - cell viability counter screen (AID 743074; calls by dose curve;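 further: HEK293 cells carrying ER-alpha-UAS-bla reporter stimulated with 17beta-estradiol; nearly all actives have a fitted effect of over 45% in size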; further: potency means the concentration at half of the fitted maximal effect)
[5] = qHTS assay to identify small molecule antagonists of the estrogen receptor alpha (ER-alpha) signaling pathway using the BG1 cell line - cell viability counter screen (AID 743081);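 further: compound given together with 17beta-estradiol as the ER stimulus; nearly all actives have a fitted effect of over 45% in size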; further: potency means the concentration at half of the fitted maximal effect
Aromatase (Homo sapiens) = Aromatase (Homo sapiens) (UniProt P11511); assay: qHTS assay to identify aromatase inhibitors (AID 743083); further: nearly all actives have a fitted effect of over 55% in size; further: potency means the concentration at half of the fitted maximal effect
Sequence of Aromatase (Homo sapiens) (P11511 whole entry, looked up): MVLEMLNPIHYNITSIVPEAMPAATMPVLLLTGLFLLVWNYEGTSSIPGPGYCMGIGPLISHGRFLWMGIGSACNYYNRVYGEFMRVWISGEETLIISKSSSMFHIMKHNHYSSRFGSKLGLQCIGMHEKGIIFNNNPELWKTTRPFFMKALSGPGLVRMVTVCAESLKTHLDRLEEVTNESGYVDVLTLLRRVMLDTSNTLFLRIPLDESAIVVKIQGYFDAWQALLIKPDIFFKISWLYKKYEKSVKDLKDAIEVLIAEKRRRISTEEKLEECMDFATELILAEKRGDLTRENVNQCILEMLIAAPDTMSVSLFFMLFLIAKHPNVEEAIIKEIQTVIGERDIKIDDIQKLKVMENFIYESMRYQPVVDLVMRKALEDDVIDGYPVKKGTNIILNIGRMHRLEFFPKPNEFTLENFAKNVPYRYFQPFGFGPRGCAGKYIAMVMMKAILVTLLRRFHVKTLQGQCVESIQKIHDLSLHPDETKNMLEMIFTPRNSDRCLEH

[6] = qHTS assay to identify aromatase inhibitors - cell viability counter screen (AID 743084);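 further: cells stimulated with testosterone during compound exposure; nearly all actives have a fitted effect of over 55% in size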; further: potency means the concentration at half of the fitted maximal effect
[7] = biological target: Aryl hydrocarbon receptor (Homo sapiens) (UniProt P35869); assay: qHTS assay to identify small molecule that activate the aryl hydrocarbon receptor (AhR) signaling pathway (AID 743085);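 further: HG2L7.5c1 human HepG2 liver cells with stably integrated DRE-driven firefly reporter; series mostly up to about 70 µM; nearly all actives have a fitted effect of over 15% in size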
Sequence of Aryl hydrocarbon receptor (Homo sapiens) (P35869 whole entry, looked up): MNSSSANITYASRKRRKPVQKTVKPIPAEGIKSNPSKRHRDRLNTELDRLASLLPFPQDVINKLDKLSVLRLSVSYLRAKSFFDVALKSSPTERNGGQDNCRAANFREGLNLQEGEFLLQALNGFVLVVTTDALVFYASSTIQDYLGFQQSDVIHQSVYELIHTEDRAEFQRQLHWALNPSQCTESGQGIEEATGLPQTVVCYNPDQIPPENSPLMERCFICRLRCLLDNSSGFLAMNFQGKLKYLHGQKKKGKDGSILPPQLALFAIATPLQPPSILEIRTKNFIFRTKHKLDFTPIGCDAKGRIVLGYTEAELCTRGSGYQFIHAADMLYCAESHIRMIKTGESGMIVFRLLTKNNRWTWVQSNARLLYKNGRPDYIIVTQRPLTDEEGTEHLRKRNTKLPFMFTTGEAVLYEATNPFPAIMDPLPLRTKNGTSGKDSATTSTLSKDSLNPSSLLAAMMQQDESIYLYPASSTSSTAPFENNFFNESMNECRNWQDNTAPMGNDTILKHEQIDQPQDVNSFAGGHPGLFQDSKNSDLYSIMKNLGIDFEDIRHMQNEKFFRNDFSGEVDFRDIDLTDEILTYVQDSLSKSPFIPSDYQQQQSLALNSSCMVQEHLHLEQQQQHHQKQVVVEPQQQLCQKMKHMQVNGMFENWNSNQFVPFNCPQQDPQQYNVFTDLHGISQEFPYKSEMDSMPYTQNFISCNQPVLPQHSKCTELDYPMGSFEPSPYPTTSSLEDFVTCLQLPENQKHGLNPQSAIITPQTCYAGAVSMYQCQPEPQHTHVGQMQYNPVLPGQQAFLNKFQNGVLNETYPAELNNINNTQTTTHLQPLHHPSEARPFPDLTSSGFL
Procedure, shortened: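 Steps: seed HepG2-AhR-luc cells; allow 5 h at 37C; pin-transfer test compound or vehicle; incubate 24 h at 37C; add viability dye (30 min, 37C) and read fluorescence; add luciferase substrate (30 min, RT) and read luminescence.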

[8] = qHTS assay to identify small molecule that activate the aryl hydrocarbon receptor (AhR) signaling pathway - cell viability counter screen (AID 743086); further: nearly all actives have a fitted effect of over 45% in size; further: potency means the concentration at half of the fitted maximal effect
Procedure, shortened: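 HepG2-AhR-luc (HG2L7.5c1) cells, 4000/well, were preincubated 5 h at 37C, exposed to compound in qHTS format for 24 hr at 37C, then given CellTiter-Fluor for 30 min; viability was read as fluorescence in the reporter wells.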

[9] = biological target: Peroxisome proliferator-activated receptor gamma (Homo sapiens) (UniProt P37231); assay: qHTS assay to identify small molecule antagonists of the peroxisome proliferator-activated receptor gamma (PPARg) signaling pathway (AID 743191; calls by dose curve; further: nearly all actives have a fitted effect of over 30% in size; further: potency means the concentration at half of the fitted maximal effect)
Sequence of Peroxisome proliferator-activated receptor gamma (Homo sapiens) (P37231 whole entry, looked up): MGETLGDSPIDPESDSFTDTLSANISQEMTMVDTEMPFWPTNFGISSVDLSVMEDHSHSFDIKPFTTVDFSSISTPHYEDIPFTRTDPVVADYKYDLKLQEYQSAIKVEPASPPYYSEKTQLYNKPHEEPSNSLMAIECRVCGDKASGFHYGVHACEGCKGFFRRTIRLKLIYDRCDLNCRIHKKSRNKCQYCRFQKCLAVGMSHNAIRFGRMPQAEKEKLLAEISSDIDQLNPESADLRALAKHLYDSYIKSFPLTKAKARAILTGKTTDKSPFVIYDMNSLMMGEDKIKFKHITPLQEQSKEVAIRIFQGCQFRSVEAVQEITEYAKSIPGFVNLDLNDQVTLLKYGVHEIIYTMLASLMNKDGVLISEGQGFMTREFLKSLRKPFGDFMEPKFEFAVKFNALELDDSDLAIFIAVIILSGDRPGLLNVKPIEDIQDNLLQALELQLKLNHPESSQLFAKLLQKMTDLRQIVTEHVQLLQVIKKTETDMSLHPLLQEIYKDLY
Procedure, shortened: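 GeneBLAzer PPARg UAS-bla HEK293H cells carrying a UAS-driven beta-lactamase reporter were plated at 3000 cells/well, preincubated 5 h at 37C, then given compound for 17 h at 37C; LiveBLAzer B/G FRET substrate was read after 1 h at room temperature.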

[10] = qHTS assay to identify small molecule antagonists of the peroxisome proliferator-activated receptor gamma (PPARg) signaling pathway - cell viability counter screen (AID 743194); conditions: Potency: co-treated with 50 nM rosiglitazone unless noted; further: nearly all actives have a fitted effect of over 55% in size
Procedure, shortened: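 PPARg-UAS-bla HEK293H cells were plated, rested 5 h at 37 C, then treated with compounds plus rosiglitazone (50 nM final) for 17 h at 37 C; viability was then read by CellTiter-Glo luminescence after 30 min at room temperature.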

[11] = qHTS assay for small molecule agonists of the antioxidant response element (ARE) signaling pathway - cell viability counter screen (AID 743203; calls by dose curve; further: nearly all actives have a fitted effect of over 55% in size; further: potency means the concentration at half of the fitted maximal effect)
Procedure, shortened: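 Cells (ARE-bla HepG2, 2,000/well) receive DMSO-dissolved compounds after a 5 hrs rest. Plates incubate 16 hrs at 37C/5% CO2. CellTiter-Glo luminescence is then recorded after 30 min at room temperature.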

[12] = qHTS assay for small molecule activators of the heat shock response signaling pathway - cell viability counter screen (AID 743209); further: nearly all actives have a fitted effect of over 50% in size
Procedure, shortened: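 Quantitative HTS format, Tox21 10K library. HeLa cells carrying an HSE-driven beta-lactamase reporter were treated 5 h at 37 C, then assessed for viability by CellTiter-Glo luminescence.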

[13] = qHTS assay for small molecule activators of the heat shock response signaling pathway (AID 743210; active means well fitted activation curve with a large enough effect in the signal ratio in the repeat runs, with a control signal flat, not every such curve was filed as active; the % refers to the signal ratio;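 further: HeLa cells with beta-lactamase reporter driven by heat shock elements; series mostly up to about 63 µM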)
Procedure, shortened: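 Reporter gene assay: HeLa cells stably bearing an HSE-bla construct, compound treatment 5 h at 37 C, LiveBLAzer substrate 2.5 h at RT, fluorescence intensity.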

[14] = qHTS assay for small molecule agonists of the antioxidant response element (ARE) signaling pathway (AID 743202; active means well fitted activation curve with a large enough effect in the signal ratio in the repeat runs, not every such curve was filed as active; the % refers to the signal ratio; further: potency means the concentration at half of the fitted maximal effect)
Procedure, shortened: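 Compounds delivered in DMSO to ARE-bla HepG2 cells (2,000 cells/well, pre-incubated 5 h) and left 16 h at 37 C. LiveBLAzer B/G FRET substrate then added for 2 h at RT before fluorescence reading.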

[15] = biological target: Estrogen receptor (Homo sapiens) (UniProt P03372); assay: qHTS assay to identify small molecule antagonists of the estrogen receptor alpha (ER-alpha) signaling pathway (AID 743069; active means well fitted curve in the direction sought with a large enough effect in the signal ratio in the repeat runs, not every such curve was filed as active; the % refers to the signal ratio)
Sequence of Estrogen receptor (Homo sapiens) (P03372 whole entry, looked up): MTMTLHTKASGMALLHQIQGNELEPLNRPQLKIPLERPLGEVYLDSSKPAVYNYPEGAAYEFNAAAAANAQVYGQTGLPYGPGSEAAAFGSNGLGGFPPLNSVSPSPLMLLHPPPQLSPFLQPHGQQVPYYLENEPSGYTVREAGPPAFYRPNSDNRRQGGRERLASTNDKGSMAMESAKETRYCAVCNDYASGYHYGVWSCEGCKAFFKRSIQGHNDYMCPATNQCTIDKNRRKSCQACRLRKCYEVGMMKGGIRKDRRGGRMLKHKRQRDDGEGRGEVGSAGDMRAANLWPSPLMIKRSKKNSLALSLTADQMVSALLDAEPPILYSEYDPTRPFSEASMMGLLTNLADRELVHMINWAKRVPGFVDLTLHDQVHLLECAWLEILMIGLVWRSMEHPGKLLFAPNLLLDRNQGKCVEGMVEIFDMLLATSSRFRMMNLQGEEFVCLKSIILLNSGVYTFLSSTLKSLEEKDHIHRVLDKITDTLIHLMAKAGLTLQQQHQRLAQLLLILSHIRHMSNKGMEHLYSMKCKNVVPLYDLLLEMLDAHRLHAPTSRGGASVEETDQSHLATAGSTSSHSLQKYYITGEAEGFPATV
Procedure, shortened: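 Estradiol-stimulated ER-alpha-UAS-bla HEK293 cells, 18 hr compound exposure at 37C. LiveBLAzer B/G substrate, 2 hr RT, fluorescence read.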

[16] = biological target: Estrogen receptor (Homo sapiens) (UniProt P03372); assay: qHTS assay to identify small molecule agonists of the estrogen receptor alpha (ER-alpha) signaling pathway (AID 743075; calls by dose curve;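 further: HEK293 GripTite cells with ER-alpha and UAS-driven beta-lactamase reporter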)
[17] = biological target: Estrogen receptor (Homo sapiens) (UniProt P03372); assay: qHTS assay to identify small molecule agonists of the estrogen receptor alpha (ER-alpha) signaling pathway using the BG1 cell line (AID 743079); further: nearly all actives have a fitted effect of over 20% in size
[18] = qHTS assay to identify small molecule antagonists of the estrogen receptor alpha (ER-alpha) signaling pathway using the BG1 cell line (AID 743080; calls by dose curve;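 further: BG1 cells stimulated with 17beta-estradiol alongside compound; series mostly up to about 70 µM; nearly all actives have a fitted effect of over 25% in size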)
Procedure, shortened: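 BG1-Luc-4E2 cells (endogenous full-length ER-alpha, stable 4×ERE-luciferase) were starved 5 days in phenol-red-free medium with 10% charcoal-stripped FBS, plated 24 h, then given compound plus 17beta-estradiol for 21.5 h at 37 C; ONE-Glo luminescence read after 30 min.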

[19] = biological target: Peroxisome proliferator-activated receptor gamma (Homo sapiens) (UniProt P37231); assay: qHTS assay to identify small molecule agonists of the peroxisome proliferator-activated receptor gamma (PPARg) signaling pathway (AID 743094; active means well fitted activation curve with a large enough effect in the signal ratio in the repeat runs, not every such curve was filed as active; the % refers to the signal ratio)
Procedure, shortened: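 Stably transfected HEK293H cells (GeneBLAzer PPARg UAS-bla) were incubated with test substances for 17 h at 37C after a 5 h pre-incubation; beta-lactamase activity was then detected by FRET substrate fluorescence.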

SMILES	Potency [1]	Potency [2]	Potency [3]	Potency [4]	Potency [5]	Potency (Aromatase (Homo sapiens))	Potency [6]	Potency [7]	Potency [8]	Potency [9]	Potency [10]	Potency [11]	Potency [12]	Potency [13]	Potency [14]	Potency [15]	Potency [16]	Potency [17]	Potency [18]	Potency [19]
CCCCC(CC)COC(=O)c1ccc(C(=O)OCC(CC)CCCC)c(C(=O)OCC(CC)CCCC)c1 (stereo not given)	inactive	inactive	inactive	inactive	inactive	inactive	inactive	inactive	inactive	inactive	inactive	inactive	inactive	inactive						
C=C(C)[C@H]1Cc2c(ccc3c2O[C@@H]2COc4cc(OC)c(OC)cc4[C@@H]2C3=O)O1	841 nM (active) and 8.75 µM (active) and 4.86 µM (active)	237 nM (active) and 34.8 nM (active) and 61.1 nM (active)	inactive	67.4 nM (active) and 44.2 nM (active)	7.8 µM (active) and 38.6 µM (active)	15 µM (active) and 34.8 µM (active) and 34.4 µM (active)	34.8 µM (active) and 34.4 µM (active)	inactive	inactive and 39.1 µM (active) and 21.7 µM (active)	13.3 µM (active)	inactive	15.6 µM (active) and 3.86 µM (active) and 3.76 µM (active)	inactive	inactive	0.0077 µM (active)					
COP(=O)(OC)OC	inactive	inactive	inactive		inactive	inactive	inactive	inactive	inactive	inactive	inactive	inactive	inactive	inactive		inactive	inactive	inactive	inactive	
CCN(CC)N=O	inactive	inactive	inactive	inactive	inactive	inactive	inactive	inactive	inactive	inactive	inactive	inactive	inactive	inactive						
C=CCN(CC=C)C(=O)C(Cl)Cl	inactive	inactive	inactive	inactive	inactive	inactive	inactive	inactive	inactive	inactive	inactive	inactive	inactive	inactive	inactive					inactive
C#C[C@]1(O)CC[C@H]2[C@@H]3CCC4=CC(=O)CC[C@]4(C)[C@H]3CC[C@@]21C	inactive	6.86 µM (active)	inactive	inactive	inactive	inactive	inactive	inactive	inactive		inactive	inactive	inactive	inactive						inactive
